Compound activity: PubChem, several laboratories
An excerpt weighted towards active compounds, which were near 1.4% of everything screened.
MsrA inh = bovine MsrA inhibition. purified bovine MsrA, absorbance read-out. inhibition, % at 15.5 µM. 360,000 tested, 0.75% active. AID 651718
14-3-3 Bad PPI = disrupts binding of bovine 14-3-3 zeta to phospho-Bad peptide | 220,000 tested, 0.71% active | TR-FRET 14-3-3zeta/Dy647-pBad peptide displacement, 1 h | inhibition, % at 21.7 µM | P63103 | AID 781;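 active = inhibition above about 70%, limit read from the data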
bovine MsrA act = activates bovine MsrA enzyme. purified bovine MsrA, absorbance read-out. activation, % at 10.6 µM. 360,000 tested, 0.3% active. AID 602163; in the data active = activation above about 7.5%
p-CIP stab down = p/CIP protein destabilization; F442A p/CIP-EGFP cells, EGFP fluorescence, 16 h; decrease of EGFP signal, % at 10 µM; 290,000 tested, 0.01% active; AID 1984;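 active = EGFP signal decrease of at least 30% at 10 µM or well 3 SD below plate mean, unless failing retest; inactive = the rest, including hits failing retest or dose response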
MsrA conf = bovine MsrA inhibition, confirmed. 2,300 tested, 41% active. inhibition, % at 15.5 µM. purified bovine MsrA, absorbance read-out. AID 651822. shares compounds with MsrA inh;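 note: coupled to thioredoxin reductase with NADPH and selenocystamine and DMSO as substrate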
Hits are given with their value; 0 = inactive; - = not tested or not shown. Cut-off read from the data, not from the text of the source, unless noted: active = inhibition above about 4.5%; inactive = the rest.

SMILES	MsrA inh	14-3-3 Bad PPI	bovine MsrA act	p-CIP stab down	MsrA conf
O=C(O)c1ccc(NC2=C/C(=N/S(=O)(=O)c3ccccc3)c3ccccc3C2=O)cc1	65.4	0	0	0	62.8
COc1ccc2c(c1)nc(SCC(C)O)n2C (stereo not drawn)	0	0	0	0	-
COc1cc(/C=C/c2ccc3cccc([N+](=O)[O-])c3n2)ccc1OCC(=O)O	5.8	0	0	0	0
COc1ccc(-c2csc(C)n2)cc1Br	7.9	0	0	0	5.2
Cc1nn(-c2ccccc2)c(N2CCCC2)c1/C=N/NC(=O)c1ccccc1O	0	0	0	0	-
COc1cccc(-c2cc(C(=O)N/N=C/c3cccc(OC)c3OC)c3ccccc3n2)c1	0	-	0	-	-
CCCn1c(C)c(CC(=O)Nc2ccc(N(C)c3ccccn3)cc2)c2ccccc21	0	-	-	-	-
CN(CC(=O)Nc1ccc(N2CCOCC2)cc1)C(=O)Cc1ccccc1	5.3	-	0	-	0
CC(=O)N1CCCN(Cc2cn(-c3cc(C)ccc3C)nc2-c2ccccc2)CC1	5.0	0	0	0	0
O=C(N/N=C/c1cn(-c2cccs2)nc1-c1ccccc1)c1ccccc1Br	6.5	0	0	0	0
CC(=O)c1cccc(Nc2cc(C)nc3c(C)cc(C)cc23)c1	5.9	0	0	0	0
COc1ccc(/C=N/N=C2/NC(=O)C(CC(=O)O)S2)cc1OCc1ccccc1Cl (stereo not drawn)	6.5	0	0	0	6.4
Cc1ccc(C(=O)N/C(=C\c2ccccc2)C(=O)OCc2ccccc2)cc1	0	0	0	0	-
COc1ccc(OCC(=O)Nc2cccc(S(=O)(=O)N(C)c3ccccc3)c2)c([N+](=O)[O-])c1	0	-	0	-	-
COc1ccc(/C=N/NC(=O)c2cc(-c3ccccc3)nc3ccccc23)c(C(=O)O)c1OC	4.7	-	0	0	0
COc1ccc(C(=NNc2ccccc2C(=O)O)c2ccc(OC)cc2)cc1	5.1	0	0	0	0
CN(C)C(/C=C/Nc1ccccc1F)=C(C#N)C#N	0	0	0	0	-
COc1cccc(C(=O)N[C@@H](Cc2cccnc2)C(=O)N2CCC[C@H]2C(=O)NCc2ccccc2)c1	0	-	-	-	-
CC(=O)NN1C(=O)c2ccc3c4c(ccc(c24)C1=O)C(=O)N(NC(C)=O)C3=O	29	-	0	0	22
O=C(COC(=O)c1ccc([N+](=O)[O-])o1)NCc1ccc(F)cc1	0	-	0	-	-
CCc1cc(C(=O)OCC(=O)NCCc2ccccc2)sc1C	0	-	0	-	-
O=C(CCCCCn1c(=S)[nH]c2cc3c(cc2c1=O)OCO3)N1CCN(Cc2ccccc2)CC1	0	0	0	0	-
O=c1[nH]c(=S)c2c(n1-c1ccccc1)CCC2	5.8	0	0	0	0
CCOC(=O)CSC1=NC(=O)/C(=C\c2ccc(Cl)cc2)S1	5.2	0	0	0	0
COc1ccc(S(N)(=O)=O)cc1C(=O)N1CCCC1	0	0	0	0	-
SMILES	MsrA inh	14-3-3 Bad PPI	bovine MsrA act	p-CIP stab down	MsrA conf
C/C(=N\NC(=O)c1cccnc1)c1cccc([N+](=O)[O-])c1	0	0	0	0	-
CCOc1ccc(OCCC(=O)OCC(=O)N2CCN(S(=O)(=O)c3ccc(C)cc3C)CC2)cc1	0	-	0	-	-
O=C(Nc1ccccc1F)c1coc(=O)c(Br)c1	0	0	0	0	-
O=C(NC(=S)NCCCN1CCOCC1)c1ccco1	5.8	0	0	0	0
COCC(C)NC(C(=O)Nc1cccc(C(C)=O)c1)c1ccccc1 (stereo not drawn)	0	0	0	0	-
CC(=O)c1ccc(N2CCN(C(=O)C3CCCN(S(=O)(=O)c4c(C)[nH]c(=O)[nH]c4=O)C3)CC2)cc1 (stereo not drawn)	4.7	0	0	0	0
COc1ccccc1CCn1cnc(-c2ccccc2)c1CC(C)C	0	-	-	-	-
O=C(O)CC1S/C(=N/N=C/c2ccc(-c3ccccc3[N+](=O)[O-])o2)NC1=O (stereo not drawn)	4.9	0	0	0	0
COc1cc(/C=N/NC(=O)C(=O)NCc2ccco2)cc(Br)c1O	6.0	0	0	0	0
COc1ccc(C(=O)Nc2ccccc2C(=O)Nc2ccccc2C(=O)O)cc1	0	-	0	0	-
CCOc1ccc(/C=N/NC(=O)Cc2ccccc2)cc1CN1CC2CC(C1)c1cccc(=O)n1C2 (stereo not drawn)	0	-	0	-	-
COc1ccc(-c2ccc(SCC(=O)c3cccs3)nn2)cc1	0	0	0	0	-
NS(=O)(=O)c1ccc2nc(NC(=O)c3ccncc3)sc2c1	5.6	0	0	0	0
O=C(c1ccc(CN2CCOCC2)cc1)N1CCN(Cc2ccccc2)CC1	0	0	0	0	-
COc1cc(/C=N/NC(=O)c2cc(-c3ccccc3Cl)nc3ccccc23)cc(OC)c1O	0	-	0	-	-
CCCc1c(C)nn(C(=O)/C(C#N)=N/Nc2ccccc2[N+](=O)[O-])c1C	10	0	0	0	6.9
CS(=O)(=O)Nc1ccc(-c2cn3cccnc3n2)cc1	4.8	-	0	0	0
O=C(O)CCCNC(=O)/C(=C\C=C\c1ccccc1)NC(=O)c1ccccc1Cl	5.8	0	0	0	0
CCOC(=O)C(=CNc1ccc(C#N)cc1)C(=O)OCC	7.1	0	0	0	5.5
